Reference: PubChem BioAssay (Tox21)
Results filed as inconclusive are left out. Active and inactive are the calls of the source. Unless noted, the call rests on the fitted dose curve; in most records, active means well fitted curve in the direction sought with a large enough effect in the repeat runs; inconclusive means weak or mixed curves; inactive means no such curve, though single readings can be large; an effect the other way counts as inactive or inconclusive.

How the values were obtained:
[1] = qHTS assay to identify small molecule antagonists of the thyroid receptor (TR) signaling pathway - cell viability counter screen (AID 743064); further: nearly all actives have a fitted effect of over 50% in size
Outline: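 Plate GH3.TRE-Luc cells; incubate 4 h at 37 °C; add compound, then T3 to 1 nM final; incubate 23.5 h; add CellTiter-Fluor; incubate 30 min at 37 °C, 5% CO2; read fluorescence.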

[2] = qHTS assay to identify small molecule antagonists of the thyroid receptor (TR) signaling pathway (AID 743065); further: series mostly up to about 70 µM; nearly all actives have a fitted effect of over 55% in size
Outline: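 GH3.TRE-Luc rat pituitary cells (two TREs driving luciferase) were dosed with compound, then stimulated with 1 nM T3 (final) for 23.5 h at 37 C. ONE-Glo luminescence was the read-out, with CellTiter-Fluor fluorescence as the cytotoxicity counter-screen.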

[3] = system: thyroid hormone receptor (rat, GH3 cells); experiment: qHTS assay to identify small molecule agonists of the thyroid receptor (TR) signaling pathway (AID 743066; calls by dose curve)
[4] = qHTS assay to identify small molecule antagonists of the estrogen receptor alpha (ER-alpha) signaling pathway - cell viability counter screen (AID 743074; calls by dose curve; further: nearly all actives have a fitted effect of over 45% in size)
[5] = qHTS assay to identify small molecule antagonists of the estrogen receptor alpha (ER-alpha) signaling pathway using the BG1 cell line - cell viability counter screen (AID 743081);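 further: compound given together with 17beta-estradiol as the ER stimulus; series mostly up to about 70 µM; nearly all actives have a fitted effect of over 45% in size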
Aromatase (Homo sapiens) = Aromatase (Homo sapiens) (UniProt P11511); experiment: qHTS assay to identify aromatase inhibitors (AID 743083); further: series mostly up to about 70 µM; nearly all actives have a fitted effect of over 55% in size
[6] = biological target: Aryl hydrocarbon receptor (Homo sapiens) (UniProt P35869); experiment: qHTS assay to identify small molecule that activate the aryl hydrocarbon receptor (AhR) signaling pathway (AID 743085);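 further: HG2L7.5c1 human HepG2 liver cells with stably integrated DRE-driven firefly reporter; series mostly up to about 70 µM; nearly all actives have a fitted effect of over 15% in size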
Outline: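 Steps: seed HepG2-AhR-luc cells; allow 5 h at 37C; pin-transfer test compound or vehicle; incubate 24 h at 37C; add viability dye (30 min, 37C) and read fluorescence; add luciferase substrate (30 min, RT) and read luminescence.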

[7] = qHTS assay to identify small molecule that activate the aryl hydrocarbon receptor (AhR) signaling pathway - cell viability counter screen (AID 743086);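 further: HepG2 liver cells carrying the AhR DRE luciferase reporter; series mostly up to about 70 µM; nearly all actives have a fitted effect of over 45% in size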
Outline: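 HepG2-AhR-luc (HG2L7.5c1) cells, 4000/well, treated 24 h at 37 C with compound; viability measured as CellTiter-Fluor fluorescence after 30 min in the same wells as the luciferase read.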

[8] = biological target: Peroxisome proliferator-activated receptor gamma (Homo sapiens) (UniProt P37231); experiment: qHTS assay to identify small molecule agonists of the peroxisome proliferator-activated receptor gamma (PPARg) signaling pathway (AID 743094; active means well fitted activation curve with a large enough effect in the signal ratio in the repeat runs, not every such curve was filed as active; the % refers to the signal ratio)
Outline: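 Agonist activity was taken from a beta-lactamase reporter (FRET substrate, 1 h at room temperature) in HEK293H cells carrying a PPARg UAS-bla construct. Compounds in DMSO were incubated 17 h at 37C after a 5 h cell pre-incubation.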

[9] = qHTS assay to identify small molecule antagonists of the peroxisome proliferator-activated receptor gamma (PPARg) signaling pathway - cell viability counter screen (AID 743194); further: nearly all actives have a fitted effect of over 55% in size
Outline: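 Cytotoxicity counter screen in PPARg-bla HEK293H cells, same wells as reporter assay. Compounds plus 50 nM rosiglitazone (final) for 17 h at 37 C, then viability read by CellTiter-Glo luminescence.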

[10] = qHTS assay for small molecule agonists of the antioxidant response element (ARE) signaling pathway (AID 743202; active means well fitted activation curve with a large enough effect in the signal ratio in the repeat runs, not every such curve was filed as active; the % refers to the signal ratio)
Outline: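 HepG2 ARE-bla cells; 16 h treatment at 37 C; FRET-based beta-lactamase fluorescence read after 2 h substrate incubation at room temperature.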

[11] = qHTS assay for small molecule agonists of the antioxidant response element (ARE) signaling pathway - cell viability counter screen (AID 743203; calls by dose curve; further: nearly all actives have a fitted effect of over 55% in size)
Outline: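 Viability counter screen: CellTiter-Glo luminescence, read after 30 min at room temperature, in ARE-bla HepG2 wells. Compound exposure lasted 16 h at 37C/5% CO2, following a 5 h pre-incubation of the cells after plating.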

[12] = qHTS assay for small molecule activators of the heat shock response signaling pathway - cell viability counter screen (AID 743209); further: nearly all actives have a fitted effect of over 50% in size
Outline: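 Cytotoxicity counter screen run in the same wells as the heat-shock bla reporter assay: HeLa HSE-bla cells, 5 h compound exposure at 37 C, viability read by CellTiter-Glo luminescence.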

[13] = qHTS assay for small molecule activators of the heat shock response signaling pathway (AID 743210; active means well fitted activation curve with a large enough effect in the signal ratio in the repeat runs, with a control signal flat, not every such curve was filed as active; the % refers to the signal ratio;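 further: HeLa cells with beta-lactamase reporter driven by heat shock elements; series mostly up to about 63 µM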)
Outline: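 Following overnight attachment, HSE-bla HeLa cells received test compounds for 5 h at 37 C; beta-lactamase activity was then detected via FRET substrate fluorescence.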

[14] = biological target: Estrogen receptor (Homo sapiens) (UniProt P03372); experiment: qHTS assay to identify small molecule agonists of the estrogen receptor alpha (ER-alpha) signaling pathway (AID 743075; calls by dose curve)
[15] = biological target: Estrogen receptor (Homo sapiens) (UniProt P03372); experiment: qHTS assay to identify small molecule agonists of the estrogen receptor alpha (ER-alpha) signaling pathway using the BG1 cell line (AID 743079); further: nearly all actives have a fitted effect of over 20% in size
[16] = qHTS assay to identify aromatase inhibitors - cell viability counter screen (AID 743084)
[17] = biological target: Peroxisome proliferator-activated receptor gamma (Homo sapiens) (UniProt P37231); experiment: qHTS assay to identify small molecule antagonists of the peroxisome proliferator-activated receptor gamma (PPARg) signaling pathway (AID 743191; calls by dose curve; further: series mostly up to about 63 µM; nearly all actives have a fitted effect of over 30% in size)
Outline: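 GeneBLAzer PPARg UAS-bla HEK293H cells, 5 h post-plating, exposed to compounds 17 h at 37C. LiveBLAzer B/G FRET substrate added for 1 h at room temperature; beta-lactamase reporter read by fluorescence intensity.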

[18] = biological target: Estrogen receptor (Homo sapiens) (UniProt P03372); experiment: qHTS assay to identify small molecule antagonists of the estrogen receptor alpha (ER-alpha) signaling pathway (AID 743069; active means well fitted curve in the direction sought with a large enough effect in the signal ratio in the repeat runs, not every such curve was filed as active; the % refers to the signal ratio)
Outline: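 In this cell-based reporter format, GripTite HEK293 cells harbouring ER-alpha-UAS-bla were grown overnight with 2% charcoal-stripped FBS, dosed with DMSO-dissolved compounds, then challenged with 17beta-estradiol. After 18 hr at 37C, beta-lactamase activity was detected by FRET fluorescence.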

[19] = qHTS assay to identify small molecule antagonists of the estrogen receptor alpha (ER-alpha) signaling pathway using the BG1 cell line (AID 743080; calls by dose curve;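 further: BG1 cells stimulated with 17beta-estradiol alongside compound; series mostly up to about 70 µM; nearly all actives have a fitted effect of over 25% in size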)
Outline: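 Quantitative HTS on the Tox21 10K library: BG1 cells with endogenous ER-alpha and ERE-luciferase reporter, 17beta-estradiol stimulation, 21.5 h compound exposure, luminescence endpoint with parallel fluorescence cytotoxicity counter-read.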

Measured: Potency

Peroxisome proliferator-activated receptor gamma (Homo sapiens), sequence (P37231 whole entry, looked up): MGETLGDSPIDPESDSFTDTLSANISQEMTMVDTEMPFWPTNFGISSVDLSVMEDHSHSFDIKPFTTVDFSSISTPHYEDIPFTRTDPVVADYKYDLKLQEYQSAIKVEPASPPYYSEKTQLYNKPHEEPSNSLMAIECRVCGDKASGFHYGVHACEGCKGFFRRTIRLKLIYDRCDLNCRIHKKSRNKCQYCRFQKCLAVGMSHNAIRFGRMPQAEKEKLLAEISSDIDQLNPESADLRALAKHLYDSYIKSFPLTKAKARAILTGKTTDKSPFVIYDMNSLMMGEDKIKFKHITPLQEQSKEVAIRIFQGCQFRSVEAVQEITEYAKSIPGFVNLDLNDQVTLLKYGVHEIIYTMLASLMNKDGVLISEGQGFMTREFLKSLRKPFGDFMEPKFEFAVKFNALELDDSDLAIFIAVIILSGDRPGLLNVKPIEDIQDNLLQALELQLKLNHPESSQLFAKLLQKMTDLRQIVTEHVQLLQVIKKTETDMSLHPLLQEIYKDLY
Estrogen receptor (Homo sapiens), sequence (P03372 whole entry, looked up): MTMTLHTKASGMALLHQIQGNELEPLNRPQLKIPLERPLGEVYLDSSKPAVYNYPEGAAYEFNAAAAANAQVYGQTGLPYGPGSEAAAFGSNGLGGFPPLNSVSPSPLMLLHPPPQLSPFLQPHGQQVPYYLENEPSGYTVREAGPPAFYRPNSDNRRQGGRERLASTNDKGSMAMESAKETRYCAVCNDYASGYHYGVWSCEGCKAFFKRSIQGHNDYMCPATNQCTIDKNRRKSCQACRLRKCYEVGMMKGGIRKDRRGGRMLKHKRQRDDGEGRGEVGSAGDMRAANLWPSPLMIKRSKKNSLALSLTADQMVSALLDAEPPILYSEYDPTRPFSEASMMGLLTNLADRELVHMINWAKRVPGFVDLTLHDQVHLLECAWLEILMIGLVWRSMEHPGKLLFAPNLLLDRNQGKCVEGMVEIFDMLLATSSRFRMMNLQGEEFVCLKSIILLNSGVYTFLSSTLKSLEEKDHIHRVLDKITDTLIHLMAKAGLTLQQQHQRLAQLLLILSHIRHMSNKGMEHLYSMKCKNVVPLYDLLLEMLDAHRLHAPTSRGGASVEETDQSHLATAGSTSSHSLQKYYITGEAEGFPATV
Aryl hydrocarbon receptor (Homo sapiens), sequence (P35869 whole entry, looked up): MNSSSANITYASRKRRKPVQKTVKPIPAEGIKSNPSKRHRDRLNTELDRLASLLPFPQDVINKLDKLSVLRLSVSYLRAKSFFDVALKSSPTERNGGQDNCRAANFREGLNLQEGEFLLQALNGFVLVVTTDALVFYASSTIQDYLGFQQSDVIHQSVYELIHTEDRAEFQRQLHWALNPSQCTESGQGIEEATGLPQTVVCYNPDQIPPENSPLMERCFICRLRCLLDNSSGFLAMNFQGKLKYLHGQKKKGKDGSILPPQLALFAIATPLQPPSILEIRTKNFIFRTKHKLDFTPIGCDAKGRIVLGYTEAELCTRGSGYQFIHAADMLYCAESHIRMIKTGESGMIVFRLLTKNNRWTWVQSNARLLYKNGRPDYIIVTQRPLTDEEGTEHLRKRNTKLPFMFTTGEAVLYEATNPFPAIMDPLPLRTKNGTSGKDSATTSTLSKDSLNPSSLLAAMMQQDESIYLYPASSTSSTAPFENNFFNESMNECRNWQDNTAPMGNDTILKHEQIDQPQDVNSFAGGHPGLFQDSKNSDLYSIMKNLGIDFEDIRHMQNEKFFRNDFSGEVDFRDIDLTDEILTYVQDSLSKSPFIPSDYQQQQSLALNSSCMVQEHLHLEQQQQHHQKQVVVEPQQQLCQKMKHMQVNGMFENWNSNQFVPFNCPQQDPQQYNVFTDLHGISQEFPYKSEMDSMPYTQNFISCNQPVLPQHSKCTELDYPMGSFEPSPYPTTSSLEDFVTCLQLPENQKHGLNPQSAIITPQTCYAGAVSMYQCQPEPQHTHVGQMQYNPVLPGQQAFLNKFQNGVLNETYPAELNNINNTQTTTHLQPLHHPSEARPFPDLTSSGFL
Aromatase (Homo sapiens), sequence (P11511 whole entry, looked up): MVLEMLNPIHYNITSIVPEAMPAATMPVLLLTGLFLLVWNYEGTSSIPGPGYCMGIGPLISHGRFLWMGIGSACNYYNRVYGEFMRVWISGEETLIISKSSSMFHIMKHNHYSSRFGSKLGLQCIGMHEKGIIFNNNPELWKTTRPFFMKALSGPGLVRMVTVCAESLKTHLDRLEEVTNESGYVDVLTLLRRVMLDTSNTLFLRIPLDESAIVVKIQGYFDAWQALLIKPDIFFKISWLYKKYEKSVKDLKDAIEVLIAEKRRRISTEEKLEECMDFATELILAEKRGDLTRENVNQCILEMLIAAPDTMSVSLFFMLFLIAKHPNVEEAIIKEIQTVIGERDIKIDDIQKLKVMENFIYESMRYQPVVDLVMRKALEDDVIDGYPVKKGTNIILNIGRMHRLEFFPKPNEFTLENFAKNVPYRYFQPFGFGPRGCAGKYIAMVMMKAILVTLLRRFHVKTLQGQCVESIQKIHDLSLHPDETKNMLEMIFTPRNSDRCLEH

O=CNc1ccccc1
inactive: [1] | [2] | [3] | [4] | [5] | Aromatase (Homo sapiens) | [6] | [7] | [8] | [9] | [10] | [11] | [12] | [13]

CCCCCc1ccc(N)cc1
inactive: [1] | [2] | [3] | [14] | [15] | [5] | [16] | [7] | [12] | [13]

CN(C(=O)CCCOc1ccc2[nH]c(=O)ccc2c1)C1CCCCC1
inactive: [1] | [2] | [3] | [4] | [5] | Aromatase (Homo sapiens) | [16] | [7] | [8] | [9] | [10] | [11] | [13]

Nc1nc(CC(=O)O)cs1
inactive: [1] | [2] | [3] | [4] | [5] | Aromatase (Homo sapiens) | [16] | [7] | [8] | [17] | [10] | [11] | [12] | [13]

OCCC1CCCCN1 (stereo unspecified)
inactive: [1] | [2] | [18] | [4] | [14] | [15] | [19] | [5] | Aromatase (Homo sapiens) | [16] | [6] | [7] | [8] | [9] | [11] | [12] | [13]

CCCCCC(CO)CCC (stereo unspecified)
inactive: [1] | [2] | [3] | [4] | Aromatase (Homo sapiens) | [16] | [7] | [8] | [9] | [10] | [11] | [12]

C=C(C)C(=O)OC(C)C
inactive: [1] | [3] | [18] | [4] | [14] | [15] | [19] | [5] | Aromatase (Homo sapiens) | [16] | [6] | [7] | [8] | [17] | [9] | [10] | [11] | [12]

CC1(C)[C@H]2CC[C@]1(C)[C@H](O)C2
inactive: [1] | [2] | [3] | [4] | [5] | Aromatase (Homo sapiens) | [16] | [7] | [9] | [10] | [11] | [12] | [13]

CC(O)C1CCCCC1 (stereo unspecified)
inactive: [1] | [2] | [3] | [5] | Aromatase (Homo sapiens) | [16] | [6] | [7] | [8] | [9] | [11] | [13]

Cc1ccccn1
inactive: [1] | [2] | [3] | [4] | [5] | Aromatase (Homo sapiens) | [16] | [7] | [9] | [10] | [11] | [12] | [13]
